Assay outcomes as filed in PubChem BioAssay.
Only some compounds are listed: those with a hit (about 2.3% of all), similar ones and a draw of the others.
AMA1-RON2 inh = inhibitors of Plasmodium falciparum AMA1-RON2 interaction. Potency, µM (series often up to 58.2 µM), for the others: at the highest dose activity change, negative = inhibition, actives largely listed as inhibitors. AlphaScreen AMA1-biotinylated RON2 peptide binding. AID 720542. 360,000 compounds, 0.2% hits;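 note: 0% = vehicle wells and -100% = peptide control; nearly all actives have a fitted effect of over 45% in size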
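AMA1 (3D7) with his tag at 25 nM final met compounds first, then biotinylated RON2 peptide at 25 nM; detection used donor plus acceptor beads, 10 µg/mL apiece, read by AlphaScreen after 30 min at room temperature.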
AmpC inh no detg = blocks E. coli AmpC beta-lactamase in detergent-free assay. P00811. AmpC nitrocefin hydrolysis, absorbance 480 nm, 0.0001% Triton. Potency, µM (highest dose often 57.1 µM), inactives show at the highest dose activity change, negative = inhibition, most hits filed as inhibitors. 330,000 compounds, 0.52% hits;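 note: plate controls were no compound for no effect and no enzyme for full effect; nearly all actives have a fitted effect of over 20% in size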
Target sequence (P00811 whole entry, looked up): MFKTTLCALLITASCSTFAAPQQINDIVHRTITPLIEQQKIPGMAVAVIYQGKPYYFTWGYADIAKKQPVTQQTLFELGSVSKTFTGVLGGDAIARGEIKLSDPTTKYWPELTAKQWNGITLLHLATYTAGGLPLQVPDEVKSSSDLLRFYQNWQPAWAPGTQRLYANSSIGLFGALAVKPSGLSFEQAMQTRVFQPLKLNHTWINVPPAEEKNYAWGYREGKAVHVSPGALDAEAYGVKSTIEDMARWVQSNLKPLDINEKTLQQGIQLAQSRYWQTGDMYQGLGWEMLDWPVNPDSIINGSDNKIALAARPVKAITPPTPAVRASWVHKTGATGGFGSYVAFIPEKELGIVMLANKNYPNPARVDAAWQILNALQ
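20 mM phosphate pH 7.0 + 0.01% (detergent screen) or 0.0001% Triton X-100; 5.3 nM AmpC reagent; cpd preinc 15 min RT; nitrocefin (800 uM stock) to start; A480 q20 s × 4 min; Activity was normalised to no-enzyme and no-compound control wells.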
AmpC inh detg = blocks E. coli AmpC beta-lactamase in detergent assay | AID 485294 | Potency, µM (doses to about 114 µM), without a hit: at the highest dose activity change, negative = inhibition, usual class: inhibitors | P00811 | AmpC hydrolysis of nitrocefin, absorbance 480 nm, 0.01% Triton | 370,000 compounds, 0.041% hits;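 note: 0% = no-compound wells and -100% = no-enzyme wells; nearly all actives have a fitted effect of over 25% in size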
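20 mM phosphate pH 7.0 + 0.01% (detergent screen) or 0.0001% Triton X-100; 5.3 nM AmpC reagent; cpd preinc 15 min RT; nitrocefin (800 uM stock) to start; A480 q20 s × 4 min; Activity was normalised to no-enzyme and no-compound control wells.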
Marburg entry inh = inhibitors of Marburg virus binding or cell entry | Marburg virus pseudotyped entry inhibition, cell reporter | Potency, µM (highest dose often 37.8 µM), inactives show at the top dose activity change, negative = inhibition, actives largely listed as inhibitors | 300,000 compounds, 1.8% hits; calls by dose curve; tested in HEK293 cells
LASV entry inh = inhibitors of Lassa virus binding or cell entry; Lassa virus pseudotype entry inhibition, cell reporter; Potency, µM (titrated, usually from 37.9 µM), without a hit: at the top dose activity change, negative = inhibition, actives largely listed as inhibitors; 300,000 compounds, 1.2% hits; AID 540256; calls by dose curve; tested in HEK293 cells; note: nearly all actives have a fitted effect of over 50% in size
* = called active by the depositor; ? = inconclusive; . = no result given; [ ] = remark or other dose. Unless noted, calls come from the whole dose curve; as a rule, active = well fitted curve in the direction sought with a large enough effect; inconclusive = small, poorly fitted or top-dose-only effect, or another doubt; inactive = no such curve, though single readings can be large; an effect the other way counts as inactive or inconclusive. Unless noted, % is set by controls: 0 for no effect and ±100 for the full control effect; potency is the fitted concentration of half-maximal effect.

SMILES	AMA1-RON2 inh	AmpC inh no detg	AmpC inh detg	Marburg entry inh	LASV entry inh
COc1cccc2c1[C@@H]1CN(CCCCn3c(=O)[nH]c4c(sc5ncc(-c6ccccc6)nc54)c3=O)C[C@@H]1CO2	-15.7%	177.6%	?	7.94µM*	?
COc1ccc(/C=N\NC(=O)c2ccc(F)cc2)cc1COc1ccccc1C(N)=O	5.4%	93.6%	4.8%	?	-19.6%
c1ccc2c(c1)N1CCCN=C1N2CCN1CCCCC1	-7.9%	-12.3%	2.6%	13µM*	-25.8%
Cc1cc(C)cc(NC(=S)NCCc2ccc(S(N)(=O)=O)cc2)c1	-3.3%	-24.6%	?	7.3%[46.1 µM]	-9.8%
O=C(Nc1ccc2c(c1)N(C1CCCC1)C(=O)c1ccccc1S2)c1cccc(F)c1	.	.	7.8%	.	?
COc1ccc(Oc2c(Cl)cnn(-c3ccc(F)cc3)c2=O)cc1	12.9%	-6.8%	-11.0%	?	?
CC(C)CN=c1cc(-c2ccccc2)oc2ccc(Cl)cc12	-9.5%	-32.5%	?	17.8µM*	?
COc1cc(/C=C/C(=O)OCC(=O)NC(=O)NCc2ccco2)ccc1OC(F)F	-24.4%	20µM*	.	9.2%	?
CCOC(=O)c1ccc(N2C(=O)c3n[nH]c(-c4cccs4)c3C2c2ccc(CC)cc2)cc1 (stereo not given)	.	.	1.3%	?	?
Cc1cccc(C(=O)Nc2sc3c(c2C(=O)O)CCC3)c1	-3.3%	-20.3%	3.8%	.	.
CCn1ccnc1CN(C)Cc1cn(C)nc1-c1ccccc1F	15.4%	-1.6%	3.8%	-16.6%[46.1 µM]	1.0%[46.1 µM]
NS(=O)(=O)c1ccc(N=Nc2c(-c3ccccc3)[nH]n(-c3nc(-c4ccccc4)cs3)c2=O)cc1	-3.1%	-36.3%	2.9%	22.4µM*	?
Cc1cc(NC(=O)C(C)SCC(=O)Nc2cc(C(F)(F)F)ccc2N2CCCCC2)no1 (stereo not given)	-7.3%	31.6µM*	4.2%	?	-27.2%
CCc1cccc2sc(N3CCN(C(=O)C4CC4)CC3)nc12	.	.	5.1%	.	?
CCOC(=O)c1nn(-c2ccc(F)cc2)cc1O	6.5%	-17.7%	5.7%	23.3%[46.1 µM]	-1.7%
Cc1cc(C)cc(NC(=S)NCc2ccc3[nH]c4c(c3c2)CCCC4)c1	25.5%	31.6µM*	-6.9%	?	3.66µM*
CCn1c(SCc2nc(-c3cccs3)no2)nnc1-c1c[nH]c2ccccc12	0.0%	?	4.6%	?	20µM*
CCOC(=O)c1ccc(N2C(=O)C[C@@H](Sc3nnc(C)s3)C2=O)cc1	.	.	.	8.4%	.
CCn1cc(C(=O)NCc2ccc(Cl)cc2)c(=O)c2cc(S(=O)(=O)N(C)C)ccc21	1.6%	22.4%	-1.7%	?	?
CN(C)c1ccc(CNC(=O)c2cc3cc(S(=O)(=O)N4CCCCC4)ccc3n2C)cc1	.	.	4.4%	.	10µM*
CCN1C(=O)NC(c2cccc(C(F)(F)F)c2)C(C(=O)OC)=C1C (stereo not given)	.	.	.	22.7%[14.2 µM]	.
COc1ccc(N(C)S(=O)(=O)c2cccc(C(=O)N(C)Cc3ccc(C)o3)c2)cc1	-9.1%	126.3%	-0.5%	?	5.01µM*
C[C@@H]1C=CCCO[C@]12C(=O)Nc1ccc(O)cc12	.	.	.	9.5%[14.2 µM]	.
O=C(NNC(=O)c1cc2ccccc2cc1O)Nc1ccc(Br)cc1	14.5%	?	?	8.8%	-5.9%
CC(C)CO/N=C1\C[C@@H](O)[C@@H](O)[C@@H]2[C@@H]3C(=O)N(Cc4ccc5c(c4)OCO5)C(=O)[C@@H]3CC[C@H]12	.	.	.	-29.9%[14.2 µM]	.
SMILES	AMA1-RON2 inh	AmpC inh no detg	AmpC inh detg	Marburg entry inh	LASV entry inh
COc1ccccc1N1CCN(/N=C\c2ccccc2)CC1	-12.0%	7.1%	-2.7%	.	.
O=C(O)[C@@H]1CC(=O)n2c(nc3ccccc32)S1	.	.	.	0.8%	.
Cc1ccc(NC(=O)CCCCCC2NC(=O)NC2C)cc1 (stereo not given)	0.212µM*	0.3%	?	-13.6%	19.1%[14.3 µM]
Clc1ccc(CN2CCN(c3ncccn3)CC2)c(Cl)c1	15.8µM*	35.0%	-7.4%	.	.
COc1ccc(-c2nc(CN3CCN(c4cc(C)nc(C)c4)CC3)c(C)o2)c2ccccc12	-13.1%	-6.7%	-1.9%	?	11.2µM*
O=C1C=C(NCc2ccccc2)CCC1	5.7%	-5.7%	-14.6%	?	4.0%
CC(C)CC(=O)Nc1ccc(Nc2ccccc2)cc1	-16.9%	1.6%	-10.9%	?	3.55µM*
CCCCn1c(CN2CCN(c3cccc(Cl)c3)CC2)nc2c1c(=O)[nH]c(=O)n2C	-2.8%	197.4%	3.3%	1.3µM*	?
CC(C)c1nn2c(=O)cc(COC(=O)c3ccccc3NC(=O)C3CCCCC3)nc2s1	.	.	-6.5%	.	2.5%[46.1 µM]
CC1CCCN(CCOCCOc2ccc(Br)cc2Cl)C1 (stereo not given)	-1.0%	4.5%	-9.3%	15.8µM*	?
CCOC(=O)C1(Cc2ccccc2C(F)(F)F)CCN(C2CCCC2)CC1	11.8%	57.7%	-8.0%	7.94µM*	?
COc1ccc2nc(SCC(C)=O)c(C#N)cc2c1	-9.3%	-11.6%	7.2%	?	5.62µM*
COc1ccccc1/C=C/CN1CCCC(CO)(Cc2cccc(Cl)c2)C1 (stereo not given)	-17.1%	51.2%	-4.5%	12.6µM*	14.1µM*
CCCC[C@]12Cc3cc(C#N)ccc3[C@H](O1)c1c(c3cc(F)ccc3oc1=O)O2	.	.	.	28.7%[14.2 µM]	.
CCCC(C(=O)Nc1cccc(S(=O)(=O)N2CCCC2)c1)c1ccccc1 (stereo not given)	-4.2%	-0.8%	-8.4%	?	7.08µM*
CCc1ccc(NC(=O)Cn2c(-c3cncs3)nc3ccccc32)cc1	.	.	-5.2%	-21.2%[46.1 µM]	-2.0%[46.1 µM]
COc1cc(C2C(C#N)=C(N)N(c3cccnc3)C3=C2C(=O)CCC3)ccc1O (stereo not given)	19.0%	-16.0%	0.1%	0.6%	0.8%
CCC(=O)N1CCc2cc(Br)cc(S(=O)(=O)N3CCN(c4cccc(Cl)c4)CC3)c21	.	.	-3.6%	-0.8%[46.1 µM]	20.7%[46.1 µM]
